# Compounds with a hit are over-represented: about 1.5% of the library has one in this group of screens.
# rTrxR1 inhibitor – rat TrxR1 inhibition | Potency, µM (highest dose often 114 µM), for the others: top-dose activity change, negative = inhibition, hits mostly inhibitors | recombinant rTrxR1, NADPH fluorescence consumption, selenite substrate | O89049 | actives 1% (n = 390,000); further: potency means the concentration at half of the fitted maximal effect; nearly all actives have a fitted effect of over 65% in size
#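 Rat TrxR1 (90 nM in the dispensed reagent) was pre-reduced with 400 uM NADPH for 5 min at room temperature, then incubated with compound for 15 min. After 400 uM selenite was added, NADPH fluorescence (Ex 340/Em 450 nm) was followed for 8 min.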
# TrxR1 substrate – rat thioredoxin reductase 1 substrate activity. Potency, µM (top dose mostly 114 µM), for inactives: at the highest dose activity change, negative = substrate turnover. AID 588456. purified TrxR1 substrate turnover, NADPH consumption readout. actives 0.01% (n = 390,000). O89049; further: potency means the concentration at half of the fitted maximal effect; nearly all actives have a fitted effect of over 50% in size
#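 Rat TrxR1, dispensed at 90 nM, was prereduced with 400 uM NADPH (final) for 5 min at ~22 deg C, then incubated with compound 15 min before 400 uM selenite. A first-read NADPH fluorescence drop versus no-compound background flagged substrates.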
# USP1-UAF1 inh – blocks the human USP1/UAF1 deubiquitinase complex | O94782 | AID 743255 | Potency, µM (series often up to 57.1 µM), for the others: at the top dose activity change, negative = inhibition, usual class: inhibitors | recombinant USP1/UAF1, Ub-Rhodamine cleavage fluorescence | actives 0.23% (n = 390,000); further: potency means the concentration at half of the fitted maximal effect; nearly all actives have a fitted effect of over 60% in size
#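 1 nM enzyme complex + cpd, 15 min RT; start with Ub-Rho 150nM final; kinetic fluorescence ex 480/em 540, 6 reads q60 s. Buffer 50mM HEPES pH 7.8, 0.5mM EDTA, 0.1 mg/ml BSA, 1mM TCEP, 0.01% Tween-20.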
# FBPA coupling cs – counter-screen for Giardia aldolase inhibitors: coupling enzyme system. activity change, negative = inhibition, % at 58.2 µM, hits read low. AID 2472. coupling enzyme system counterscreen, AmpLite Red fluorescence. actives 0.67% (n = 290,000); in the data active means activity change below about -30%
#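 Final compound at 57.5 uM, incubated 10 min at RT with coupling enzyme reagent (glyceraldehyde-3-phosphate), then 20 min with substrate and AmpLite Red detection. Fluorescence read at 525/598 nm; tests interference with the coupling assay, not aldolase inhibition.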
# GALK inh – inhibitors of human galactokinase. Purified GALK, Kinase-Glo residual ATP luminescence. actives 0.007% (n = 270,000). AID 1868. P51570. Potency, µM (highest dose often 57.5 µM), for the others: at the top dose activity change, negative = inhibition, actives largely listed as inhibitors; further: potency means the concentration at half of the fitted maximal effect
# Target sequence (P51570 whole entry, looked up): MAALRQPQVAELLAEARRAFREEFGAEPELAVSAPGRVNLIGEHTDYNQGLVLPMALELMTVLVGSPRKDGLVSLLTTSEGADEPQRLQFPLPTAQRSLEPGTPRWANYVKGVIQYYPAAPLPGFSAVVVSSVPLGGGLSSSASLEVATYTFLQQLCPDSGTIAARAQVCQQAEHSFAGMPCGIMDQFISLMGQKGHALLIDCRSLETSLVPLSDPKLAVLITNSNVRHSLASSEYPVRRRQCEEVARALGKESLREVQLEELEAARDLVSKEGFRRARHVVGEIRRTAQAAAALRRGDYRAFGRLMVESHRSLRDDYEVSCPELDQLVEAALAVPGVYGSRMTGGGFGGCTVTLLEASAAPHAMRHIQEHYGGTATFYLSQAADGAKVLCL
#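 ATP-depletion format; final 35 uM ATP, 100 uM D-galactose, 5 nM enzyme; pH 8.0 HEPES/Mg2+ buffer; 60 min RT; luminescence read 10 min after detection reagent.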
# The depositor's hits bear a star; ? = inconclusive; . = not tested or not shown; ! = not confirmed by another sample; [ ] = another dose, or the depositor's remark. Unless noted, the call rests on the fitted dose curve; in most records, active means well fitted curve in the direction sought with a large enough effect; inconclusive means small, poorly fitted or top-dose-only effect, or another doubt; inactive means no such curve, though single readings can be large; an effect the other way counts as inactive or inconclusive. On the % scale 0 is the no-effect control and ±100 the full control effect.
SMILES,rTrxR1 inhibitor,TrxR1 substrate,USP1-UAF1 inh,FBPA coupling cs,GALK inh
Cc1nc([N+](=O)[O-])c(SCC(N)=O)n1Cc1ccccc1,6%[57.1 µM],5%[0.0914 µM],-7%,3,4%
CCCCC(=O)NC(=S)Nc1cccc(NC(=O)c2ccco2)c1,8.9µM*,1%,-20%,2,-1%
CCc1nc(N2CCN(C(=O)CCl)CC2)c2c3c(sc2n1)CC(C)CC3 (stereo not given),22µM*,5%,?,-1,-8%
c1ccc(N=c2nc(-c3ccccc3)n(-c3ccccc3)s2)cc1,-13%,-1%,.,.,.
Cc1ccc(C2N=C(Nc3nc4ccccc4o3)NC3=C2C(=O)CC(C)(C)C3)cc1 (stereo not given),10%,5%,.,.,.
CCC(NC(=O)OCc1ccccc1)C(=O)Oc1ccc2ccc(=O)oc2c1 (stereo not given),50µM*,117%,-20%,-3,0%
Brc1ccc2c(ccc[n+]2CCc2ccccc2)c1,22%,3%,.,.,.
COc1cc(CN2CCN(S(=O)(=O)c3ccccc3)CC2)cc(OC)c1O,20µM*,1%,-11%,.,.
NC(=S)c1ccc[n+]([C@@H]2O[C@@H](COP(=O)([O-])OP(=O)(O)OC[C@H]3O[C@@H](n4cnc5c(N)ncnc54)[C@H](OP(=O)(O)O)[C@@H]3O)C(O)C2O)c1 (stereo not given in full),11%[57.1 µM],11%[57.1 µM],.,.,.
O=C(O)c1cc(-c2ccc(/C=C3/SC(=S)N(Cc4ccccc4)C3=O)o2)ccc1Cl,-39%,8%[57.1 µM],25µM*,-2,4%
Cc1ccccc1-n1c(C)c(C#N)c(=O)c(-[n+]2ccccc2)c1[S-],4%,14%,-7%,-5,2%
CCN(CC)CCCN1C=C2C(=O)C(C)(OC(=O)c3cccs3)C(=O)C=C2C=C1CCCC(=O)OC (stereo not given),.,.,.,-1,.
COc1ccc(N=C2NC(=O)S/C2=C\c2ccc(N(C)C)cc2)cc1,0%,-3%,25µM*,1,-1%
Cc1cc(C)nc(SCc2cc(=O)c(OC(=O)c3ccc(Br)o3)co2)n1,79µM*,-11%,-4%,4,-1%
CNC(C)C#Cc1c(-c2cc(OC)c(OC)c(OC)c2)noc1C (stereo not given),71µM*!,7%,-27%,-2,.
COc1cc(OC)c(OC)cc1/C=C/c1nc2ccccc2o1,14%,10%,.,.,.
CCCCNC(=S)Nc1cccc2cnccc12,?,9%,-17%,-18,3%
O=C(Nc1cccc2cccnc12)c1ccc(Br)cc1,13%,11%[0.457 µM],.,.,.
O=C(CSCc1ccc(Cl)cc1)N/N=C/c1ccccc1,-17%,-10%,-4%,-37*,-3%
C#CCOCCOCCOCCNc1nc(N2CCN(C(=O)[C@H](CCCCN)n3cc(CCCC)nn3)CC2)nc(N2CCN(C(=O)[C@H](Cc3ccc(O)cc3)n3cc(CCO)nn3)CC2)n1,14µM*,10%[57.1 µM],-16%,1,.
CCOc1ccc(Cl)cc1/C=N/O,13%,10%,-17%,-1,-2%
Cc1cc(Sc2nc(N)ncc2[N+](=O)[O-])ncn1,1.6µM*,10%[57.1 µM],-15%,1,4%
COc1ccc2cc3[n+](cc2c1OC)CCc1cc2c(cc1-3)OCO2,?,?,-1%,-36*!,.
CC1(C)CC(=O)C(C(C2=C(O)CC(C)(C)CC2=O)c2ccc(O)c([N+](=O)[O-])c2)=C(O)C1,13µM*,-7%,-14%,-7,-4%
COc1cccc(C2=Nc3cccc4cccc(c34)N2)c1,-1%[57.1 µM],4%[57.1 µM],?,-10,0%
SMILES,rTrxR1 inhibitor,TrxR1 substrate,USP1-UAF1 inh,FBPA coupling cs,GALK inh
Cc1cccc(NC(=O)/C(=C\c2ccco2)NC(=O)c2cccs2)c1,40µM*,-7%,-21%,-4,.
Cc1cc(O)c(C(C)C)cc1N=Cc1ccc([N+](=O)[O-])cc1,?,-20%,?,.,.
CC(=O)Oc1ccc2nonc2c1OC(C)=O,?,20µM*,.,.,.
Oc1ccc2ccccc2c1C=Nc1ccccc1-c1nc2ccccc2[nH]1,-25%,162%,?,-32*,-3%
CN(Cc1cnccn1)C(=O)C1CCC(=O)N(CCc2ccccc2)C1 (stereo not given),13%,3%,-23%,-1,1%
CCN(CC)Cc1cc(O)c(CN(CC)CC)cc1O,10µM*,7%,?,-33*,6%
COC(=O)c1ccccc1NC(=O)c1cnn2c1NC(=C1CC1)C=C2C(F)F,?,49%,.,.,.
COc1cc2c3cc1OCc1c(O)c(OC)cc4c1C(Cc1ccc(cc1)Oc1cc(ccc1O)CC3N(C)CC2)N(C)CC4 (stereo not given),10%,-3%,.,3,.
CCOC(=O)c1c(C)oc2c1c(C(c1cccnc1)N1CCOCC1)c(O)c1ccccc12 (stereo not given),11µM*,-13%,-28%,-44*,2%
COc1cccc(C(=O)N2c3nc(-c4ccco4)nn3C3(CCCCC3)[C@@H]3CCCC[C@@H]32)c1,8.9µM*,6%,-4%,.,.
COc1ccc2nc(Cl)c(C3CC(c4ccco4)=NN3C(=O)CCC(=O)O)cc2c1 (stereo not given),-6%[57.1 µM],7%[57.1 µM],-26%,-2,.
Cc1ccc(C(=O)c2c3ccc(C(F)(F)F)cc3[n+]([O-])n2CCCN)cc1,-39%,8%[57.1 µM],27%,.,.
CC(=O)Oc1cccc(C(=O)O)c1OC(C)=O,.,.,.,2,.
Cc1[nH]n(-c2ncc(-c3ccccc3)s2)c(=O)c1C(c1ccc(Cl)cc1)C(C#N)C#N (stereo not given),22µM*,-8%,?,5,-3%
O=C(/C=C1\NC2(CCCC2)Cc2ccccc21)N1CCOCC1,40µM*,-4%,2%,0,0%

# Compound activity as filed in PubChem.
